Source: PubChem BioAssay (NCI)
This is part of a sample that, as a whole, favours compounds with a hit. Of some 79,000 tested, about 15% had one in any assay. A number with no mark means an inactive call. Active and inactive are the calls of the source. Rule as the data show it: active = growth inhibition above about 70%; inactive = the rest.

Key:
[1] = NCI Yeast Anticancer Drug Screen. Data for the rad50 strain (AID 155);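 also: 0% = growth of vehicle-only cultures of the same strain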; conditions: S. cerevisiae rad50 strain growth inhibition; at 50.0 µM; stronger effect = higher value
Procedure, shortened: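 Relative growth inhibition (compound vs vehicle) was measured in yeast with a defined repair-gene alteration.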

[2] = NCI Yeast Anticancer Drug Screen. Data for the mec2-1 strain (AID 157); conditions: S. cerevisiae mec2-1 strain, at 50.0 µM, stronger effect = higher value
Procedure, shortened: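 Using mec2-1 yeast: add compound, measure growth, express inhibition versus vehicle-treated cultures.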

[3] = NCI Yeast Anticancer Drug Screen. Data for the sgs1 mgt1 strain (AID 161);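 also: 0% = growth of cultures given vehicle only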; conditions: S. cerevisiae sgs1 mgt1 strain, at 50.0 µM, stronger effect = higher value
Procedure, shortened: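 Yeast cells carrying a defined DNA-repair defect were exposed to test compounds. Growth inhibition was measured relative to vehicle-treated controls.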

[4] = NCI Yeast Anticancer Drug Screen. Data for the cln2 rad14 strain (AID 165);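 also: 0% = growth equal to vehicle treated cultures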; conditions: S. cerevisiae cln2 rad14 strain, at 50.0 µM, stronger effect = higher value
Procedure, shortened: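 Yeast strain cln2 rad14, bearing defects in cell cycle control and DNA repair, serves as the test system; values reflect growth inhibition compared with vehicle.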

[5] = NCI Yeast Anticancer Drug Screen. Data for the bub3 strain (AID 167); conditions: S. cerevisiae bub3 mutant strain, at 50.0 µM, stronger effect = higher value
Procedure, shortened: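 Screening used yeast with an engineered genetic alteration affecting cell cycle control. Compound-exposed cultures were compared with vehicle cultures, and reduced growth was taken as inhibition.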

[6] = NCI Yeast Anticancer Drug Screen. Data for the mlh1 rad18 strain (AID 175); conditions: S. cerevisiae mlh1 rad18 strain growth inhibition; at 50.0 µM; stronger effect = higher value
Procedure, shortened: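 Steps: expose repair-defective yeast to compound; measure growth; express inhibition against vehicle-treated controls.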

Question: With `CCCC/C(CC)=N\N=C(/CC)CCCC` as the compound, how does the growth inhibition [1] read?
Answer: The growth inhibition was 7.3%.

Question: And the growth inhibition [2]?
Answer: The growth inhibition was 7.2%.

Question: And the growth inhibition [3]?
Answer: Its growth inhibition is 17.9%.

Question: What about the growth inhibition [4] of the same compound?
Answer: Its growth inhibition is -28.2%.

Question: And the growth inhibition [5]?
Answer: The growth inhibition was 3.15%.

Question: What about the growth inhibition [6] of the same compound?
Answer: The growth inhibition was 17.5%.

Question: For `CN(C)CCNc1nnc(NCCN(C)C)c2cc3ccccc3cc12`, which growth inhibition [1] is on record?
Answer: Its growth inhibition is -0.7%.

Question: What about the growth inhibition [2] of the same compound?
Answer: Its growth inhibition is 27.3%.

Question: And the growth inhibition [3]?
Answer: Its growth inhibition is -2.45%.

Question: And the growth inhibition [4]?
Answer: Its growth inhibition is 10.5%.

Question: And the growth inhibition [5]?
Answer: Its growth inhibition is -1.4%.

Question: And the growth inhibition [6]?
Answer: The growth inhibition was 7.45%.

Question: Which results are given for `O=C1CSC(=S)N1Nc1ccccc1`?
Answer: growth inhibition [1]: 2.45%; growth inhibition [2]: -22.2%; growth inhibition [3]: 22.2%; growth inhibition [4]: 3.15%; growth inhibition [5]: -15.8%; growth inhibition [6]: -10.1%

Question: What does the source list for `Cc1c(O)c2ccccc2n(C)c1=O`?
Answer: growth inhibition [1]: -9.45%; growth inhibition [2]: -12.4%; growth inhibition [3]: -15.7%; growth inhibition [4]: -6.1%; growth inhibition [5]: 3.85%; growth inhibition [6]: -6.8%

Question: Which growth inhibition [1] does the source give for `CCOC(=O)C(=CNC(=S)c1ccncc1)C(=O)OCC` here?
Answer: Its growth inhibition is -41.6%.

Question: And the growth inhibition [2]?
Answer: Its growth inhibition is -64.5%.

Question: And the growth inhibition [3]?
Answer: Its growth inhibition is -25.8%.

Question: And the growth inhibition [4]?
Answer: The growth inhibition was 18.9%.

Question: What about the growth inhibition [5] of the same compound?
Answer: The growth inhibition was -6.6%.

Question: And the growth inhibition [6]?
Answer: Its growth inhibition is -36%.

Question: With `O=C(O)CCc1nc2ccccc2c(=O)n1Cc1ccccc1` as the compound, how does the growth inhibition [1] read?
Answer: Its growth inhibition is 11.1%.

Question: What about the growth inhibition [2] of the same compound?
Answer: The growth inhibition was 10.1%.

Question: And the growth inhibition [3]?
Answer: Its growth inhibition is -7.3%.

Question: What about the growth inhibition [4] of the same compound?
Answer: The growth inhibition was -6.1%.

Question: What about the growth inhibition [5] of the same compound?
Answer: The growth inhibition was 2.8%.

Question: What about the growth inhibition [6] of the same compound?
Answer: Its growth inhibition is 10.4%.

Question: Which results are given for `COc1c(OC2OC(CO)C(O)C(O)C2O)cc2occ(-c3ccc4c(c3)OCO4)c(=O)c2c1O` (stereo not given)?
Answer: growth inhibition [1]: 23.6%; growth inhibition [2]: -9.7%; growth inhibition [3]: -10%; growth inhibition [4]: 4.6%; growth inhibition [5]: 12.1%; growth inhibition [6]: 18.6%

Question: What does the source list for `CC(=O)NC(=O)NC1=NCCC(=O)N1CCc1c[nH]c2ccccc12`?
Answer: growth inhibition [1]: 4.35%; growth inhibition [2]: -29%; growth inhibition [3]: -6.3%; growth inhibition [4]: 6.25%; growth inhibition [5]: -19.1%; growth inhibition [6]: 7.2%

Question: With `Cc1cc(Cl)ccc1NC(=O)C1C(=O)N(c2ccc(Cl)cc2C)C(=O)/C1=N\NC(N)=O` (stereo not given) as the compound, how does the growth inhibition [1] read?
Answer: Its growth inhibition is 7.65%.

Question: And the growth inhibition [2]?
Answer: The growth inhibition was -24.4%.

Question: What about the growth inhibition [3] of the same compound?
Answer: Its growth inhibition is 14.4%.

Question: And the growth inhibition [4]?
Answer: The growth inhibition was 6.1%.

Question: And the growth inhibition [5]?
Answer: Its growth inhibition is -6.45%.

Question: What about the growth inhibition [6] of the same compound?
Answer: Its growth inhibition is 5.7%.

Question: Which growth inhibition [1] does the source give for `COC(=O)NN(C(=O)OC)C12CCCCC1N(C(=O)OC)N(C(=O)OC)c1c2ccc2cc(OC)ccc12` (stereo not given) here?
Answer: Its growth inhibition is 24.4%.

Question: What about the growth inhibition [2] of the same compound?
Answer: The growth inhibition was -0.7%.

Question: And the growth inhibition [3]?
Answer: The growth inhibition was 7.65%.

Question: And the growth inhibition [4]?
Answer: The growth inhibition was -14.1%.

Question: What about the growth inhibition [5] of the same compound?
Answer: The growth inhibition was 4.2%.

Question: What about the growth inhibition [6] of the same compound?
Answer: Its growth inhibition is 10.9%.

Question: With `O=C1C2C3C=CC(C2C(=O)N1CCl)C1C2C(=O)N(CCl)C(=O)C2C31` (stereo not given) as the compound, how does the growth inhibition [1] read?
Answer: The growth inhibition was 4.2%.

Question: And the growth inhibition [2]?
Answer: Its growth inhibition is 21.1%.

Question: What about the growth inhibition [3] of the same compound?
Answer: The growth inhibition was 7.85%.

Question: And the growth inhibition [4]?
Answer: Its growth inhibition is -5.85%.

Question: And the growth inhibition [5]?
Answer: The growth inhibition was 13.6%.

Question: What about the growth inhibition [6] of the same compound?
Answer: The growth inhibition was 18.7%.

Question: Which results are given for `COC(=O)c1ccc(Cl)nc1`?
Answer: growth inhibition [1]: 0.85%; growth inhibition [2]: -8.6%; growth inhibition [3]: -9.7%; growth inhibition [4]: -6.75%; growth inhibition [5]: -11.1%; growth inhibition [6]: -10.3%

Question: What does the source list for `CCNC(=O)OCc1c(COC(=O)NCC)c(-c2ccc(Cl)c(Cl)c2)n2c1CCC2`?
Answer: growth inhibition [1]: 27.4%; growth inhibition [2]: 24.8%; growth inhibition [3]: 35.4%; growth inhibition [4]: 66.5%; growth inhibition [5]: 10.4%; growth inhibition [6]: 40.8%

Question: With `c1ccc2c3nnc(c2c1)SCCSCCCSCCS3` as the compound, how does the growth inhibition [1] read?
Answer: Its growth inhibition is -24.4%.

Question: What about the growth inhibition [2] of the same compound?
Answer: Its growth inhibition is -31.4%.

Question: What about the growth inhibition [3] of the same compound?
Answer: Its growth inhibition is -2.2%.

Question: And the growth inhibition [4]?
Answer: The growth inhibition was -5.25%.

Question: And the growth inhibition [5]?
Answer: Its growth inhibition is 8.65%.

Question: And the growth inhibition [6]?
Answer: The growth inhibition was -30.4%.

Question: Which results are given for `Cc1cc2c(c(O)c1-c1c(C)cc(O)c3c1C(=O)C=CC3=O)C(=O)C=CC2=O`?
Answer: growth inhibition [1]: -7.1%; growth inhibition [2]: -43.4%; growth inhibition [3]: -8.5%; growth inhibition [4]: -0.2%; growth inhibition [5]: -27.9%; growth inhibition [6]: -43.2%

Question: Which growth inhibition [1] does the source give for `CCCCCCCC/C=C\CCCCCCCC(=O)O` here?
Answer: The growth inhibition was 10.1%.

Question: What about the growth inhibition [2] of the same compound?
Answer: Its growth inhibition is -23.1%.

Question: And the growth inhibition [3]?
Answer: The growth inhibition was -2.2%.

Question: And the growth inhibition [4]?
Answer: The growth inhibition was -22.9%.

Question: What about the growth inhibition [5] of the same compound?
Answer: The growth inhibition was -27.1%.

Question: And the growth inhibition [6]?
Answer: The growth inhibition was -15.7%.

Question: With `CS(=O)(=O)OCCC(COS(C)(=O)=O)NC(=O)c1ccccc1` (stereo not given) as the compound, how does the growth inhibition [1] read?
Answer: Its growth inhibition is -3.75%.

Question: And the growth inhibition [2]?
Answer: Its growth inhibition is -8.95%.

Question: What about the growth inhibition [3] of the same compound?
Answer: Its growth inhibition is -2.85%.

Question: And the growth inhibition [4]?
Answer: The growth inhibition was -18.1%.

Question: And the growth inhibition [5]?
Answer: Its growth inhibition is -10.3%.

Question: What about the growth inhibition [6] of the same compound?
Answer: Its growth inhibition is -4.95%.

Question: For `CN(C)c1nc2ccccn2c1C(=O)c1ccccc1`, which growth inhibition [1] is on record?
Answer: The growth inhibition was 4.85%.

Question: And the growth inhibition [2]?
Answer: The growth inhibition was -0.1%.

Question: And the growth inhibition [3]?
Answer: The growth inhibition was -12.8%.

Question: What about the growth inhibition [4] of the same compound?
Answer: The growth inhibition was -19.4%.

Question: What about the growth inhibition [5] of the same compound?
Answer: Its growth inhibition is -0.6%.

Question: What about the growth inhibition [6] of the same compound?
Answer: Its growth inhibition is -5.5%.

Question: With `Cc1ccc2c(c1)SCc1c-2[nH]c2ccccc12` as the compound, how does the growth inhibition [1] read?
Answer: Its growth inhibition is 93.2% (active).

Question: What about the growth inhibition [2] of the same compound?
Answer: The growth inhibition was 95.3% (active).

Question: And the growth inhibition [3]?
Answer: The growth inhibition was 95.3% (active).

Question: What about the growth inhibition [4] of the same compound?
Answer: The growth inhibition was 88.9% (active).

Question: And the growth inhibition [5]?
Answer: The growth inhibition was 91.8% (active).

Question: And the growth inhibition [6]?
Answer: Its growth inhibition is 92.8% (active).

Question: With `COC(=O)C1(C)CCCC2(C)C3CC(O)C(C(C)C)=CC3(O)CCC12` (stereo not given) as the compound, how does the growth inhibition [1] read?
Answer: Its growth inhibition is 10.2%.

Question: And the growth inhibition [2]?
Answer: Its growth inhibition is -4.65%.

Question: What about the growth inhibition [3] of the same compound?
Answer: The growth inhibition was 15.9%.

Question: What about the growth inhibition [4] of the same compound?
Answer: Its growth inhibition is -12.6%.

Question: And the growth inhibition [5]?
Answer: The growth inhibition was -1%.

Question: And the growth inhibition [6]?
Answer: Its growth inhibition is 15.3%.
